DUSP3 inh = DUSP3 (human) phosphatase inhibition. 0.52% of 290,000 active. recombinant VHR phosphatase, pNPP absorbance. inhibition, % at 13.3 µM. P51452; in the data active = inhibition above about 50%
Target sequence (P51452 whole entry, looked up): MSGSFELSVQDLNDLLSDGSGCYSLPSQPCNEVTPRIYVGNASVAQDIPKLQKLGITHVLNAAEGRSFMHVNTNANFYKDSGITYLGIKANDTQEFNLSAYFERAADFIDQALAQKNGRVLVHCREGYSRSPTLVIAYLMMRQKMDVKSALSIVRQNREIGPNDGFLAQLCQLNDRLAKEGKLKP
TcdB GH inh = inhibitors of Clostridioides difficile toxin B glycohydrolase. P18177. TcdB glycohydrolase enzymatic assay, plate reader. inhibition, % at 9.99 µM. 0.24% of 350,000 active; in the data active = inhibition above about 10%
PfHsp40 yeast = compounds rescuing yeast from Plasmodium falciparum HSP40 toxicity. S. cerevisiae expressing PfHsp40, growth rescue, ATP luminescence. growth rescue, % at 12.5 µM. 0.68% of 340,000 active. AID 504582; in the data active = growth rescue above about 28%, passing the limit was not always enough; inconclusive = no clear call, values can overlap the other calls;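 also: yeast W303a lacking pdr1 and pdr3 grown in galactose medium; growth measured after three days at 30 °C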
BH1578 lux ind = induces V. cholerae light production without autoinducers | V. cholerae BH1578 lux reporter, luminescence, 6 h | activation, % at 18.7 µM | 0.16% of 350,000 active; in the data active = activation mostly above about 9.7%, no sharp cut-off; inconclusive = no clear call, values can overlap the other calls; inactive = mostly below about 3.7%
BioA inh = inhibitors of Mycobacterium tuberculosis BioA enzyme; purified M. tuberculosis BioA enzyme, plate reader; inhibition, % at 9.99 µM; 0.096% of 360,000 active; in the data active = inhibition above about 40%; inconclusive = no clear call, values can overlap the other calls
Y pestis TopoI = inhibitors of Yersinia pestis topoisomerase I; Y. pestis Topo-I cleavage product accumulation, plate reader; AID 504884; 0.064% of 360,000 active; activity, % at 10 µM; in the data active = activity above about 50%, passing the limit was not always enough; inconclusive = no clear call, values can overlap the other calls
Each line names hits and unclear results; the compound was inactive in the other large screens. A selection: hits, their analogues and other compounds. The true share with any hit is near 1.2%.

COC(=O)c1ccc(OCC(=O)Nc2ccsc2C(=O)OC)cc1	none
O=C(NCc1cccc(CNC(=O)C(=O)NCC2CCCO2)c1)C(=O)NCC1CCCO1 (stereo not drawn)	BH1578 lux ind 227.4 (no result: BioA inh)
CCn1nc(-c2cccs2)nc2c(=O)n(C)c(=O)nc1-2	DUSP3 inh 90 (no result: TcdB GH inh)
COc1cccc(-c2nc(CS(=O)(=O)CC(=O)NCCCN3CC(C)CC(C)C3)c(C)o2)c1 (stereo not drawn)	none
O=C(N/N=C/c1ccc[nH]1)c1ccccc1O	PfHsp40 yeast 76.0 (no result: BioA inh)
Cc1cc(-c2ccccc2)n(-c2cc(N/N=C/c3ccccc3O)ncn2)n1	PfHsp40 yeast 582
O=C(NNc1nc2cc3c(cc2s1)OCO3)c1cccc(F)c1	PfHsp40 yeast 40
O=C(C[C@@H]1C[C@H]2c3cc(NC(=O)c4ccc5c(c4)OCO5)ccc3O[C@H]2[C@H](CO)O1)NCc1cccc(F)c1	TcdB GH inh 18 (no result: DUSP3 inh, PfHsp40 yeast, BH1578 lux ind, Y pestis TopoI)
COc1ccc(-c2cc(C(=O)NCc3cccnc3)no2)cc1	none (no result: TcdB GH inh)
C[C@H](CO)N1C[C@H](C)[C@@H](CN(C)S(C)(=O)=O)OCCCC[C@H](C)Oc2ccc(NS(=O)(=O)c3cn(C)cn3)cc2C1=O	none (no result: DUSP3 inh, PfHsp40 yeast, BH1578 lux ind, Y pestis TopoI)
CCCS(=O)(=O)N1CCC(C(=O)NCCCN(CC)c2cccc(C)c2)CC1	none (no result: TcdB GH inh, BioA inh)
O=C1NC(Cc2ccccc2)c2nc3cc(F)c(F)cc3c(=O)n2-c2cc3ccccc3cc21 (stereo not drawn)	none (no result: DUSP3 inh, PfHsp40 yeast)
Cc1ccc(S(=O)(=O)N2CCC(C(=O)OCC(=O)NCCc3ccccc3)CC2)cc1C	TcdB GH inh 16 (no result: DUSP3 inh, PfHsp40 yeast, BioA inh)
Nc1c(N(CCC2=CCCCC2)C(=O)CCCOc2ccccc2)c(=O)[nH]c(=O)n1Cc1ccccc1	none (no result: DUSP3 inh)
Clc1ccccc1CN(Cc1ccco1)Cc1nnnn1C1CCCC1	PfHsp40 yeast 331.1 (no result: TcdB GH inh)
O=C(O)c1cc(-c2ccc3c(c2)OCCO3)n[nH]1	none
CCNC(=S)Nc1cc(-c2ccc(Cl)cc2)[nH]n1	PfHsp40 yeast 121.8 (no result: BioA inh)
O=C(/C=C/c1ccccc1)c1cc(Br)ccc(=O)c1O	PfHsp40 yeast 332.3 (no result: TcdB GH inh, BH1578 lux ind)
Cn1cc(CNCCCn2ncc3ccccc32)c(-c2ccccc2F)n1	none (no result: BioA inh)
CC(=O)c1ccc(N(C(=O)CNC(=O)c2ccco2)C(C(=O)NC2CCCC2)c2ccco2)cc1 (stereo not drawn)	none
CC(C)c1ccc(NC2CCCN(C(=O)c3ccccc3-c3ncc[nH]3)C2)cc1 (stereo not drawn)	DUSP3 inh 57
Cc1nn(C)cc1C1Nc2ccccc2C(=O)N1O (stereo not drawn)	none (no result: TcdB GH inh)
O=C1Cc2cc(S(=O)(=O)NCc3ccccc3Cl)cc3c2N1CCC3	TcdB GH inh 11
CCN(CC)N=Nc1[nH]nc2nc(C)cc(C)c12	PfHsp40 yeast 45.1 (no result: TcdB GH inh)
Cc1cc(C)c(C)c(S(=O)(=O)N2CCCCC2C(=O)O)c1C (stereo not drawn)	TcdB GH inh 15
OC(COC1CCCCC1)CN1CCCCC1 (stereo not drawn)	DUSP3 inh 56
N#C[C@H]1[C@H](c2ccccc2-c2ccccc2F)[C@H](CO)N1C(=O)C1CC1	none (no result: DUSP3 inh, PfHsp40 yeast, BH1578 lux ind, BioA inh, Y pestis TopoI)
Cc1nn(C)cc1/C=N/NC(=O)c1ccco1	none
COc1ccc(-c2cc(C(=O)N/N=C(\C)c3cccnc3)c3cc(C)ccc3n2)cc1OC	none
CCCCC(NC(=O)Cc1c(C)c2cc3c4c(oc3c(C)c2oc1=O)CCCC4)C(=O)O (stereo not drawn)	DUSP3 inh 52
Clc1cc2cccnc2c2ncccc12	PfHsp40 yeast 116 (no result: DUSP3 inh)
COc1ccc(CCNC(=O)c2nnn(-c3cc(C)cc(C)c3)c2N)cc1OC	PfHsp40 yeast inconclusive (no result: TcdB GH inh)
CCN(CC)S(=O)(=O)c1ccc(C(=O)Oc2coc(CSc3nc(C)cc(C)n3)cc2=O)cc1	PfHsp40 yeast 72 (no result: TcdB GH inh, BioA inh)
N#CC1C(=N)Cc2ccccc2-c2ccccc21 (stereo not drawn)	PfHsp40 yeast 39 (no result: DUSP3 inh)
CCCCC(NC(=O)CCc1c(C)c2cc3c4c(oc3c(C)c2oc1=O)CCCC4)C(=O)O (stereo not drawn)	DUSP3 inh 58
Cc1cc(C(=O)CSc2nc(N)cc(N)n2)c(C)n1CC1CCCO1 (stereo not drawn)	none (no result: DUSP3 inh)
CCN(C)c1cc2c(c3c1ccn3C)C1CCC2C1 (stereo not drawn)	none (no result: DUSP3 inh, PfHsp40 yeast, BH1578 lux ind, Y pestis TopoI)
O=C(NC1=NCCS1)c1csc2ccccc12	PfHsp40 yeast 50 (no result: TcdB GH inh)
Cc1ccccc1CS(=O)(=O)CCC(=O)NCc1ccc(F)cc1Cl	none
S=c1[nH]nc(-c2ccc3ccccc3n2)n1-c1ccccc1	none
C[C@@H]1CN([C@H](C)CO)C(=O)c2cccc(N(C)C)c2O[C@@H]1CN(C)C(=O)Nc1ccc(C(F)(F)F)cc1	TcdB GH inh 13 (no result: DUSP3 inh, PfHsp40 yeast, BH1578 lux ind, Y pestis TopoI)
C[C@H](NC(=O)c1ccccc1Cl)C(=O)OCC(=O)NNC(=O)c1cccs1	none (no result: DUSP3 inh)
COc1cc2[nH]c3c(=O)n(CCN4CCCCC4)cnc3c2cc1OC	DUSP3 inh 53.4 (no result: TcdB GH inh)
CCNC(=S)Nc1ccc(Cl)cc1	none
Cc1ccc(CN2CCC(CNC(=O)Nc3ccccc3F)CC2)cc1	PfHsp40 yeast 55
Cc1ccc(-c2nc(=S)c3c(n2Cc2ccco2)CC(C)(C)OC3)cc1	none (no result: TcdB GH inh)
O=C1CC(C(=O)N2CCN(c3ccc(F)cc3)CC2)CN1CCc1ccccc1 (stereo not drawn)	none
O=C(C[C@H]1C[C@@H]2c3cc(NC(=O)c4ccc5c(c4)OCO5)ccc3O[C@@H]2[C@@H](CO)O1)NCc1cccc(F)c1	TcdB GH inh 20 (no result: DUSP3 inh, PfHsp40 yeast, BH1578 lux ind, Y pestis TopoI)
Cc1ccc(NC(=O)CO/N=C(\N)c2nonc2N)cc1	none (no result: TcdB GH inh)
Cc1nc(SCC(=O)NC(=O)NCc2ccccc2)nc(C)c1C	none (no result: TcdB GH inh, BioA inh)
CCCN1CCN(CCCNC(=O)c2cc3c(=O)oc4ccc(C)cc4c3s2)CC1	DUSP3 inh 50.2
Nc1ncnc2c1ncn2[C@@H]1O[C@H](COP(=O)(O)O)[C@@H](O)[C@H]1O	none
COc1cccc(CNc2ncnc3ccc(-c4c(C)noc4C)cc23)c1	PfHsp40 yeast 32.9 (no result: DUSP3 inh)
C#CCOCCOCCOCCNc1nc(N2CCN(C(=O)CCCCCCCCCCNC(=O)Cn3cc(CCCCCN)nn3)CC2)nc(N2CCN(C(=O)CCCCCCCCCCNC(=O)Cn3cc(C[C@@H](C)O)nn3)CC2)n1	PfHsp40 yeast 38 (no result: DUSP3 inh)
CCOC(=O)N1C(=O)C2(CCCCC2)N(c2ccccc2Cl)C1=S	PfHsp40 yeast 284 (no result: TcdB GH inh, BioA inh)
FC(F)(F)c1nnc2sc(-c3ccncc3)nn12	none (no result: TcdB GH inh)
Cc1nc([N+](=O)[O-])c(Br)n1CC(=O)c1ccc2ccccc2c1	none (no result: TcdB GH inh)
CC(C)(C)OC(=O)[C@H](Cc1ccccc1)NC(=O)c1nc[nH]c1C(=O)N1CCN(c2ccccc2)CC1	none
CCOC(=O)C1=C(N)n2c(s/c(=C\c3cccnc3)c2=O)=C(C(=O)OCC)C1c1cccnc1 (stereo not drawn)	DUSP3 inh 57 (no result: TcdB GH inh, PfHsp40 yeast, BH1578 lux ind, BioA inh, Y pestis TopoI)
C[C@@H]1CC[C@H]2[C@@H](C)C(=O)O[C@@H]3O[C@@]4(C)CC[C@@H]1[C@]32OO4	PfHsp40 yeast 103.9
CC(OC(=O)c1nn(C(C)C)c(=O)c2ccccc12)C(=O)Nc1ncc(Cl)cc1Cl (stereo not drawn)	DUSP3 inh 60
COc1cc(/C=C2\SC(=S)N(NS(=O)(=O)c3ccccc3)C2=O)cc(OC)c1OC	PfHsp40 yeast 41
CCn1nc(NC(=O)C(C)C)c2cc3cccc(C)c3nc21	DUSP3 inh 56.0
CCOC(=O)/C(C#N)=C/c1ccc(-c2ccsc2C(=O)OC)o1	DUSP3 inh 53 (no result: TcdB GH inh)
COc1cc2nc3n(c(=O)c2cc1OC)-c1cc2ccccc2cc1C(=O)NC3CC(C)C (stereo not drawn)	none (no result: DUSP3 inh, PfHsp40 yeast)
C/C(N)=C(/C#N)C(=O)COC(=O)C1CCC(C(C)(C)C)CC1 (stereo not drawn)	none (no result: TcdB GH inh)
CN1N=C(N)c2cn(C3OC(COP(=O)(O)O)C(O)C3O)c3ncnc1c23 (stereo not drawn)	BH1578 lux ind 50 (no result: DUSP3 inh, BioA inh)

Screens from PubChem BioAssay.
